A selection: hits, their analogues and other compounds. The true share with any hit is near 7.7%.
Giardia FBPA inh: qHTS Assay for Inhibitors of Fructose-1,6-bisphosphate Aldolase from Giardia Lamblia; 0.71% of 290,000 active; Potency, µM (top dose mostly 59.6 µM), for the others: at the highest dose activity, negative = inhibition, hits mostly inhibitors; A8B2U2; purified Giardia FBPA; also: potency is read from the fitted curve at half-maximal effect; nearly all actives have a fitted effect of over 55% in size
Target sequence (A8B2U2 whole entry, looked up): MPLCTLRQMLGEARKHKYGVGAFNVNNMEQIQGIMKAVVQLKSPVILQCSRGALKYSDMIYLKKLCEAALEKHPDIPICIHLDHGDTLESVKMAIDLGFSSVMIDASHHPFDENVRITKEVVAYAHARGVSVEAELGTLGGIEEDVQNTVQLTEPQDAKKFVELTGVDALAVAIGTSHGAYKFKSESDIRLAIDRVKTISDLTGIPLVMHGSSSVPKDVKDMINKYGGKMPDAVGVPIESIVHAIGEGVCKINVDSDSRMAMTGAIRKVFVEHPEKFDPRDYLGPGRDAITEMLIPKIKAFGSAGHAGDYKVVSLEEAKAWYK
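Giardia FBPA (40 nM reagent) was preincubated 10 min at RT with compound (up to 57.5 uM final), then substrate plus GAPDH/TPI/NAD/arsenate coupling system with diaphorase/resazurin was added; resorufin fluorescence (525/598 nm) was read after 20 min.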
Tb PYK inh: qHTS of Trypanosoma Brucei Inhibitors; TbPYK enzyme, Kinase-Glo Plus ATP luminescence, 45 min; AID 624173, 2012; 0.12% of 410,000 active; pyruvate kinase (Trypanosoma brucei), Q57TT1; Potency, µM (top dose mostly 76.8 µM), for the others: at the highest dose activity, negative = inhibition, usual class: inhibitors; also: potency is read from the fitted curve at half-maximal effect; nearly all actives have a fitted effect of over 50% in size
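T. brucei PYK with substrate was exposed to pin-transferred compounds across a concentration series, then started with 130 uM ADP (final). After 45 min at room temperature, Kinase-Glo Plus luminescence was read, normalized and curve-fitted.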
Sm TGR block: qHTS Assay for the Inhibitors of Schistosoma Mansoni Peroxiredoxins | purified TGR, DTNB reduction, TNB absorbance 405 nm | Potency, µM (highest dose often 114 µM), without a hit: top-dose activity change, negative = inhibition, most hits filed as inhibitors | 3% of 360,000 active | AID 485364, 2010; also: potency is read from the fitted curve at half-maximal effect; nearly all actives have a fitted effect of over 60% in size
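First, TGR (20 nM dispensed) and NADPH were mixed with compound. Second, a 15 min room-temperature incubation followed. Third, further NADPH and then DTNB were added to start the reaction. Finally, TNB absorbance was monitored kinetically.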
HCMV inh: qHTS Assay for inhibitors of the human cytomegalovirus (HCMV); AID 1259415, 2018; 4.5% of 410,000 active; HFF cells, HCMV-luciferase reporter, 72 h; stronger effect = lower value; activity change, negative = inhibition, % at 57.5 µM; in the data active = activity change below about -60%; inconclusive = no clear call, values can overlap the other calls; inactive = above about -39%
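Screen run at 2 compound doses on HFFs infected with reporter HCMV, MOI 1 PFU/cell. Luciferase activity from cell lysates at 72 h post infection gave inhibition relative to buffer-only and Salinomycin wells.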
RE007 growth inh: qHTS Assay for Inhibitors of the HIV-1 protein Vpr; Potency, µM (top dose mostly 92.2 µM), without a hit: at the top dose activity change, negative = less growth, usual class: inhibitors; S. pombe RE007 Vpr strain, BacTiter-Glo ATP luminescence, 24 h; 0.21% of 360,000 active; active = well fitted falling curve with a large enough effect; inconclusive = small, poorly fitted or top-dose-only effect; inactive = no such curve, though single readings can be large or run the other way; also: potency is read from the fitted curve at half-maximal effect; nearly all actives have a fitted effect of over 50% in size
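Fission yeast RE007 carrying one integrated HIV-1 vpr copy, seeded at OD 0.01 in PMG+AL medium with 23 nL pinned compound. Grown 24 h at 30 degrees; viability read by BacTiter-Glo luminescence after 5 min.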
FMDV inh: High Throughput Screening for Foot and Mouth Disease Virus Antivirals; FMDV antiviral cell-based qHTS; 1.2% of 410,000 active; Potency, µM (series often up to 57.9 µM), inactives show top-dose activity change, negative = inhibition, actives largely listed as inhibitors; calls by dose curve; tested in HEK293T cells; also: read-out not given here; potency is read from the fitted curve at half-maximal effect; nearly all actives have a fitted effect of over 45% in size
Active calls of the source: *; ? = inconclusive; . = not tested or not shown; ! = not active in a repeat; [ ] = another dose, or the depositor's remark. Unless noted, calls follow the shape of the dose curve; as a rule, active = well fitted curve in the direction sought with a large enough effect; inconclusive = small, poorly fitted or top-dose-only effect, or another doubt; inactive = no such curve, though single readings can be large; an effect the other way counts as inactive or inconclusive. % is scaled to controls: 0 for no effect and ±100 for the full control effect.

SMILES	Giardia FBPA inh	Tb PYK inh	Sm TGR block	HCMV inh	RE007 growth inh	FMDV inh
COC(=O)c1ccccc1NC(=O)Cn1c(=O)n(-c2ccc(C)cc2)c(=O)c2ccccc21	.	2%	-1%	-62*	.	-9%
COc1ccc(C(=O)NCS(=O)(=O)c2ccc(C)cc2)cc1	6%	-5%	11µM*	-4	10%	0%
O=C(CSc1nc2ccccc2nc1Cc1ccc(Cl)cc1)N1CCCCC1	.	2%[15.4 µM]	0%	?	.	-24%
O=C(COC(=O)c1c2c(nc3ccccc13)CCN(Cc1ccccc1)C2)Nc1c(F)cccc1F	6%	-6%	4%	-96*	4%	-15%
CCOC(=O)Cc1ccc(NC(=O)c2ccccc2Br)cc1	-2%	-1%	.	33	19%	45%
Cc1cc(C)c(NC(=O)CSc2nc3nc(C)cc(C)n3n2)c(C)c1	.	-7%	-12%	-8	.	-16%
Cc1ccc(NC(=O)c2cc(S(=O)(=O)NC3CCCCCC3)ccc2F)cc1F	.	4%	2%	?	.	-2%
C=CCc1cc(/C=C2/NC(=O)NC2=O)cc(OCC)c1O	-21%	-14%	50µM*	-2	-23%	-3%
CN(C(=O)C=Cc1ccccc1)c1ccccc1	.	-2%	.	-101*	-21%	36%
Cn1c(=O)oc2cc(S(=O)(=O)N3CCCC(C(=O)NC4CCCc5ccccc54)C3)ccc21 (stereo unspecified)	-7%	0%	0%	-90*	-16%	-25%
Cc1ccc(NC(=O)C(=O)NCC(c2cccnc2)N2CCN(Cc3ccccc3)CC2)cc1 (stereo unspecified)	.	-5%	3%	-15	.	?
COc1cc(/C=C(\C#N)c2nc(-c3cc4ccccc4oc3=O)cs2)ccc1O	3%	-15%	-24%	23	-9%	0%
C[C@H](CO)N1C[C@H](C)[C@@H](CN(C)S(=O)(=O)c2ccc(F)cc2)Oc2ccc(NC(=O)Nc3ccccc3)cc2C1=O	.	-2%	.	-9	-1%	0%
CC(=O)OCCN1c2ccccc2Sc2cnccc21	.	-3%	.	?	-19%	-9%
COc1cccc(C(=O)COc2cccc(NC(=O)c3cccc([N+](=O)[O-])c3)c2)c1	-5%	-7%	16%	?	-2%	28µM*
CCOCc1cc(=O)[nH]c(SC)n1	0%	6%	9%	-60*	14%	-2%
O=C(Cn1cncn1)NCC1Cc2cc(-c3ccsc3)cc(Cl)c2O1 (stereo unspecified)	.	.	.	.	.	3%
CCN1C(=NCC(C)C)N[C@@H](c2ccccc2)[C@H](C(=O)OC)[C@H]1C	18%	.	-15%	.	.	.
CC#CCC1(C(=O)OC)C(=O)NC[C@H]1c1ccccc1 (stereo partly specified)	-1%	.	.	.	.	.
O=C(Nc1ccc([N+](=O)[O-])cc1Cl)c1cccc([N+](=O)[O-])c1	.	-8%	.	1	1%	5%
CO/N=C/c1ccc(N2CCN(C(=O)c3ccc(F)cc3)CC2)c([N+](=O)[O-])c1	-18%	2%	-7%	-29	-6%	20µM*
CCc1cc(SC#N)cc(C)c1NC(=O)CCl	-14%	-8%	10µM*	-96*	23%	-21%
O=C(NN=Cc1ccccc1O)c1cccc([N+](=O)[O-])c1	.	2%	.	-97*	2%	20%
O=S(=O)(NCCc1ccccc1)c1cccc(S(=O)(=O)N2CCOCC2)c1	4%	-1%	35µM*	20	6%	52%
CCOc1cc2c(cc1OCC)-n1cccc1C(c1ccc(C(C)C)cc1)NC2 (stereo unspecified)	-17%	3%	15%	-68*	-10%	?
SMILES	Giardia FBPA inh	Tb PYK inh	Sm TGR block	HCMV inh	RE007 growth inh	FMDV inh
Cc1ccccc1-c1nccc(NCCN2CCOCC2)n1	-8%	.	.	.	.	8%
COc1cc(OC)c(NC(=O)c2nn(-c3ccc(C)cc3)c(=O)c3c2c2ccccc2n3C)cc1Cl	.	2%	3%	0	.	-3%
O=c1nc(/C=C/c2cccn2-c2ccc([N+](=O)[O-])cc2)cc(C(F)(F)F)[nH]1	?	-7%	-1%	-24	-3%	-20%
COc1cc(OC)c(C2CC(=O)N3CN(c4ccccc4C)CSC3=C2C#N)cc1OC (stereo unspecified)	4.5µM*	.	32µM*	11	.	.
Cc1cc[n+](C(C)C(=O)c2ccc(-c3ccccc3)cc2)cc1 (stereo unspecified)	4%	-10%	-1%	-102*	-26%	?
Cc1ccc(C(C(=O)NC(C)(C)C)N(CC2CCCO2)C(=O)c2csnn2)cc1 (stereo unspecified)	4%	0%	-8%	0	0%	-4%
N#CC1=C2SCN(Cc3ccccc3)CN2C(=O)CC1c1cccs1 (stereo unspecified)	?	?	-35%	10	-13%	-10%
CC1CCN(c2c(NCc3ccc(C(=O)N4CCc5ccccc54)cc3)c(=O)c2=O)CC1	0%	-5%	-5%	-84*	-12%	17%
CN=C1S/C(=C\c2cccn2-c2cccc(Br)c2)C(=O)N1C	.	4%	.	-65*	-11%	5%
CCCCN(CCCC)C(=O)/C=C/c1cccc([N+](=O)[O-])c1	4%	-8%	13%	-37	-8%	?
CC(C)c1c(C(=O)N(C)CC2CCCN(C)C2)cnn1-c1nccc(-c2cccs2)n1 (stereo unspecified)	.	.	.	.	.	9%
Cc1cccc(N2CSC3=C(C#N)C(c4ccc(C)o4)CC(=O)N3C2)c1 (stereo unspecified)	?	.	11µM*	.	.	.
CC(C)Sc1oc(-c2ccco2)nc1S(=O)(=O)c1ccccc1	-3%	-12%	?	-30	5%	.
O=C(COc1ccccc1F)Nc1ccc2c(c1)CCC2	.	4%	.	85	-16%	32%
Oc1ccc(C[C@@H]2CNCCN2CCC23CC4CC(CC(C4)C2)C3)cc1	.	4%	-12%	-87*	1%	?
N#Cc1ccc(-c2ccc(Cl)cc2)nc1SCC(=O)c1cccc(Cl)c1	1%	-4%	-7%	-61*	4%	-7%
CCCCC(CCC(=O)O)(C(=O)OCC)c1csc(Nc2ccccc2)n1 (stereo unspecified)	1%	2%	-29%	.	-10%	-20%

Screening data as filed in PubChem.
